This is an account of results in PubChem BioAssay (EPA / NIEHS).

Records with an inconclusive call do not appear. Calls of active or inactive are those of the source. How the source made its calls, unless noted: active means hit-call score of the fitted dose curve at least 0.9, where 1 is the maximum; inconclusive means response in the unintended direction; inactive means score below 0.9.

Experiment [1] addresses Hepatocyte nuclear factor 4-alpha (Homo sapiens) (UniProt P41235). Briefly: ATG_HNF4a_TRANS: Attagene TRANS-FACTORIAL HepG2 Assay for human Hepatocyte Nuclear Factor 4 alpha (HNF4a) (AID 2282982). Conditions: HepG2 HNF4a transactivation reporter, mRNA readout. In outline:
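Transient MRTU transfection of HepG2, 24 h dosing. Readout: reporter mRNA via RT-PCR + capillary electrophoresis, fluorescence; activity fit upward relative to DMSO control.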

The nature of experiment [2]: ATG_M_06_TRANS: Attagene TRANS-FACTORIAL HepG2 Assay for M06 Transcription Factor (Internal Marker) (AID 2282983).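 Further: reporter transcript level by RT-PCR then capillary electrophoresis fluorescence.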 Conditions: HepG2 Attagene TRANS M06 internal marker reporter. In outline: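 In this multiplexed HepG2 system, compounds are incubated 24 h with cells carrying GAL4-UAS reporter units. Reporter RNA is amplified and resolved by capillary electrophoresis, and induction is scored against DMSO.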

For experiment [3], the target named is Nuclear receptor subfamily 4 group A member 2 (Homo sapiens) (UniProt P43354). Briefly: ATG_NURR1_TRANS: Attagene TRANS-FACTORIAL HepG2 Assay for human Nuclear Receptor Related Protein 1 (NURR1) (AID 2282985). Conditions: HepG2 Attagene TRANS reporter, mRNA readout. In outline:
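Read-out: reporter mRNA induction by RT-PCR plus capillary electrophoresis with fluorescence detection, after 24 h dosing of transfected HepG2 cells. Exogenous NR-Gal4 chimera activity drives GAL4-UAS reporter; activity fitted upward versus DMSO.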

The target of experiment [4] is Transcriptional activator Myb (Homo sapiens) (UniProt P10242). Briefly: ATG_Myb_CIS: Attagene CIS-FACTORIAL HepG2 Assay for human Myeloblastosis (Myb) Proto-Oncogene Transcription Factor (AID 2282986; active means hit-call score of the fitted dose curve at least 0.9, where 1 is the maximum; inactive means score below 0.9). As to conditions: HepG2 Attagene CIS-FACTORIAL Myb reporter transcription; actives raise or lower the signal. The gist of the method:
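Endogenous transcription factor activity at a Myb-responsive cis element is reported in human liver HepG2 cells after 24 h chemical treatment. Reporter mRNA is detected by RT-PCR and capillary electrophoresis fluorescence, with DMSO as baseline.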

Experiment [5] has as its target Nuclear respiratory factor 1 (Homo sapiens) (UniProt Q16656). Put plainly: ATG_NRF1_CIS: Attagene CIS-FACTORIAL HepG2 Assay for human Nuclear Respiratory Factor 1 (NRF1) Orphan Gene (AID 2282987; active means hit-call score of the fitted dose curve at least 0.9, where 1 is the maximum; inactive means score below 0.9). As to conditions: HepG2 NRF1 cis-element reporter, Attagene multiplex; actives raise or lower the signal. In outline: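 Human hepatoma HepG2 cells carrying transfected promoter-regulated reporter units were incubated with test chemicals for 24 h. Reporter transcripts were measured by RT-PCR plus capillary electrophoresis, and endpoints derived by bidirectional fitting with DMSO as baseline.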

The nature of experiment [6]: ATG_NFI_CIS: Attagene CIS-FACTORIAL HepG2 Assay for human Nuclear Factor I (NFI) (AID 2282989; active means hit-call score of the fitted dose curve at least 0.9, where 1 is the maximum; inactive means score below 0.9). As to conditions: HepG2 cis-regulatory reporter, NFI response element transcription; actives raise or lower the signal. In outline:
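Reporter transcription driven by endogenous transcription factors in HepG2 cells; 24 h treatment. Quantitation by labelled RT-PCR fragments on capillary electrophoresis, gain- or loss-of-signal relative to DMSO.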

For experiment [7], the target named is Oxysterols receptor LXR-beta (Homo sapiens) (UniProt P55055). Briefly: ATG_LXRb_TRANS: Attagene TRANS-FACTORIAL HepG2 Assay for human Liver X Receptor beta (LXRb) (AID 2282981). As to conditions: HepG2 Attagene TRANS GAL4-LXRb reporter, mRNA. The gist of the method: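 Readout: fluorescent reporter mRNA fragments resolved by capillary electrophoresis after RT-PCR. System: transiently transfected human HepG2, exogenous LXRb-Gal4 chimera driving GAL4-UAS reporter, 24 h dosing. Activity fitted upward against DMSO baseline.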
Chain of Oxysterols receptor LXR-beta (Homo sapiens) (P55055 whole entry, looked up, the tested form may be a part): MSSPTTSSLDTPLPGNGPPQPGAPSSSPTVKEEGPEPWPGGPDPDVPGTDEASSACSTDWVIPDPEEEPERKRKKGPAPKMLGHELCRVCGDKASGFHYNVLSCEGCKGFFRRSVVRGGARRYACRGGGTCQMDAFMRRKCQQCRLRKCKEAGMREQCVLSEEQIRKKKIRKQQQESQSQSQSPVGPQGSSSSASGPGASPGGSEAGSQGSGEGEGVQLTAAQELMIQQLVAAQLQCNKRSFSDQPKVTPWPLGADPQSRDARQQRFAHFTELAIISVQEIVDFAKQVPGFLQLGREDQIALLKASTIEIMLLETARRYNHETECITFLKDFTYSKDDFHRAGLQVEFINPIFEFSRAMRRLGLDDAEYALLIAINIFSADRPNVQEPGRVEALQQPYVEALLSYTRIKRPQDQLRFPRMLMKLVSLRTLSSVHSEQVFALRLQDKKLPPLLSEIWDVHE

Experiment [8] in a line: ATG_M_32_TRANS: Attagene TRANS-FACTORIAL HepG2 Assay for M32 Transcription Factor (Internal Marker) (AID 2282984).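 Further: transcript level of a background control reporter unit measured by RT-PCR and capillary electrophoresis.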 As to conditions: HepG2 Attagene TRANS M32 internal marker reporter. In outline: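 Read-out: fluorescent reporter cDNA fragments resolved by capillary electrophoresis after RT-PCR of total RNA. Transfected HepG2 cells were exposed to chemical for 24 h. Activity scored in the positive direction relative to DMSO.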

Chain of Nuclear respiratory factor 1 (Homo sapiens) (Q16656 whole entry, looked up): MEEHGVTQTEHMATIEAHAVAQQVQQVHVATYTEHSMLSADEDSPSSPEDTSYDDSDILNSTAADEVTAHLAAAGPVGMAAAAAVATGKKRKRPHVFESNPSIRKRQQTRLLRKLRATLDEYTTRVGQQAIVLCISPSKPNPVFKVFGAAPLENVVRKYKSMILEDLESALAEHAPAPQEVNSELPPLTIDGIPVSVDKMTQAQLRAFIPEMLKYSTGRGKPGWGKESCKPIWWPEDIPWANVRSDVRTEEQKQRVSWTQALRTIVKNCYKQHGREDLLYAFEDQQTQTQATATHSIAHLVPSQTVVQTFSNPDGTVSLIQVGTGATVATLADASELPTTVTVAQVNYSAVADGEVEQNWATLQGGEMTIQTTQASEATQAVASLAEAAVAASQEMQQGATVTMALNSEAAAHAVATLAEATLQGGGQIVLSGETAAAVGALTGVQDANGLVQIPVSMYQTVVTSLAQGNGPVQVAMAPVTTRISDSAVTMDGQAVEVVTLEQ
Chain of Transcriptional activator Myb (Homo sapiens) (P10242 whole entry, looked up): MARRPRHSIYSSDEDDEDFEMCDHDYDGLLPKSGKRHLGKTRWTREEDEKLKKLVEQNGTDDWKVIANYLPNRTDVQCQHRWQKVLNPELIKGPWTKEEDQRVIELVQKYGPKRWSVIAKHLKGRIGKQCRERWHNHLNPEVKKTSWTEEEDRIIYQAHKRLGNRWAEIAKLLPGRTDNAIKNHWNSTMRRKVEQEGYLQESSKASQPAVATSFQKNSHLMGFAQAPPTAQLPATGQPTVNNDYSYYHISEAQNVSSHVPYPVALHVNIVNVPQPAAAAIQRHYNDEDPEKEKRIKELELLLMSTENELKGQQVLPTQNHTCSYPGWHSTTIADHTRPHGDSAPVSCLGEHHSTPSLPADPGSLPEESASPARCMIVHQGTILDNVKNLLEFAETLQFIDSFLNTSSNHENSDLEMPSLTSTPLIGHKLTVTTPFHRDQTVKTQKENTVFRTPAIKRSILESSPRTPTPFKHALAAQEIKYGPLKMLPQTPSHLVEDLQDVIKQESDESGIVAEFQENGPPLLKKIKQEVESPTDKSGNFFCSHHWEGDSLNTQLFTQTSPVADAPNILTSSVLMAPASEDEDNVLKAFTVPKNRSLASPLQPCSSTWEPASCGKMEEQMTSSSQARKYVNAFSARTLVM
Chain of Nuclear receptor subfamily 4 group A member 2 (Homo sapiens) (P43354 whole entry, looked up, the tested form may be a part): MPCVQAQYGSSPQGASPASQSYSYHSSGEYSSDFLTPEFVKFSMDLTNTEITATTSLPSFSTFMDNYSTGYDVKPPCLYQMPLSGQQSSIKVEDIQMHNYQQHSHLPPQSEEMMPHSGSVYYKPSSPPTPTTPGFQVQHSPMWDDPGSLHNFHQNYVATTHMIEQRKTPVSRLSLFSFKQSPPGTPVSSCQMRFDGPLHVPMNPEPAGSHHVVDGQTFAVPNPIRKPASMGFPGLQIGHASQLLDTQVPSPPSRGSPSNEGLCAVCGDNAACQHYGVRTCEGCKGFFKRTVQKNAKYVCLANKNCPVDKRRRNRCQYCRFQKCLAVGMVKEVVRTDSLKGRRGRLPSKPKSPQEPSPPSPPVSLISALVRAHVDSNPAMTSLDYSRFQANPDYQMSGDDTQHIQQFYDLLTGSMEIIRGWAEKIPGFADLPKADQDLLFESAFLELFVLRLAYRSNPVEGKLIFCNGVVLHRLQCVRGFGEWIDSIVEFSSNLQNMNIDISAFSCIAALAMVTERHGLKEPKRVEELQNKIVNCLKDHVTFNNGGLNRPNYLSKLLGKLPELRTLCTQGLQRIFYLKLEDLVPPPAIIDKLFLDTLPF
Chain of Hepatocyte nuclear factor 4-alpha (Homo sapiens) (P41235 whole entry, looked up): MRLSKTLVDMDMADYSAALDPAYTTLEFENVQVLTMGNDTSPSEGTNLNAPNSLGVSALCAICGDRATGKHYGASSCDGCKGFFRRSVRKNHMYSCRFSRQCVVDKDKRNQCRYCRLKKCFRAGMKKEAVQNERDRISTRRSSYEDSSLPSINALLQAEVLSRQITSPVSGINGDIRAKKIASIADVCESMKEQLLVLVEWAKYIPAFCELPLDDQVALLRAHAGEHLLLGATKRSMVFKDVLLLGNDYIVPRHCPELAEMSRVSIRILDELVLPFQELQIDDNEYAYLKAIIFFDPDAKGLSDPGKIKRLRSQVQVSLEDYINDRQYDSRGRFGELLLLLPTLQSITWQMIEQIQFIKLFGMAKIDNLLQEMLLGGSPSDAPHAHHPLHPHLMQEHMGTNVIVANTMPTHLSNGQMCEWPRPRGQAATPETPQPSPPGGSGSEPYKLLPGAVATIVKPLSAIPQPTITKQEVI

By AC50 is commonly meant the concentration giving half of the maximal activity seen. On to `CC(=O)Nc1ccc(C(=O)CCl)cc1`, for which the compound was called inactive in experiment [1], in experiment [2], in experiment [3], in experiment [4] and in experiment [5]. In addition, in experiment [6], the AC50 was 8.18 µM (active).

`O=c1[nH]c(=O)c2cn[nH]c2[nH]1`: the result in experiment [7], in experiment [1], in experiment [8], in experiment [4], in experiment [5] and in experiment [6] was inactive.

Take `COC(C)(C)CCO`: the compound was called inactive in experiment [7], in experiment [8], in experiment [4], in experiment [5] and in experiment [6].

Regarding `C[C@@H]1CCN(C(=O)[C@H](CCCN=C(N)N)NS(=O)(=O)c2cccc3c2NC[C@H](C)C3)[C@@H](C(=O)O)C1`, the compound was classed as inactive in experiment [7], in experiment [2], in experiment [3], in experiment [4] and in experiment [6].

In the case of `CCCCCCOC(=O)C(C)C`, the compound was classed as inactive in experiment [7], in experiment [1], in experiment [2], in experiment [4], in experiment [5] and in experiment [6].

Turning to `COC(=O)c1ccc([N+](=O)[O-])cc1`, the call in experiment [1], in experiment [2], in experiment [8], in experiment [3], in experiment [4] and in experiment [5] was inactive. The outcome in experiment [6] was inactive.

On to `CCCC(=O)OC(C)(C)Cc1ccccc1`, for which the result in experiment [1], in experiment [8], in experiment [3] and in experiment [4] was inactive.

On to `COC(C)(C)CCCC(C)CC=O` (stereo not given), for which the result in experiment [7], in experiment [1], in experiment [8], in experiment [3], in experiment [4] and in experiment [5] was inactive. In experiment [6], the compound was called inactive.

Consider `C=CC(=O)OCCC#N`, for which the call in experiment [1], in experiment [2], in experiment [3], in experiment [4], in experiment [5] and in experiment [6] was inactive.

For the compound `CC(C)Nc1nc(N)nc(Cl)n1`, the compound was classed as inactive in experiment [1], in experiment [2], in experiment [4], in experiment [5] and in experiment [6].

In the case of `CC1(C)O[C@@H]2[C@@H](CO[C@@]3(COS(N)(=O)=O)OC(C)(C)O[C@@H]23)O1`, the compound was called inactive in experiment [1], in experiment [2], in experiment [3], in experiment [4], in experiment [5] and in experiment [6].

As for `C=CCOC(=O)CCCCCC`, the compound was classed as inactive in experiment [1], in experiment [2], in experiment [8], in experiment [3], in experiment [4] and in experiment [5]. For the same compound, the compound was called inactive in experiment [6].

Take `Nc1ccc(Cl)c([N+](=O)[O-])c1`: the outcome in experiment [1], in experiment [2], in experiment [8], in experiment [4], in experiment [5] and in experiment [6] was inactive.

Take `COCCOCCOCCO`: the call in experiment [7], in experiment [1], in experiment [8], in experiment [3], in experiment [4] and in experiment [5] was inactive. For the same compound, in experiment [6], the result was inactive.

`CCc1ccc(O)cc1`: the compound was classed as inactive in experiment [1], in experiment [2], in experiment [8], in experiment [4], in experiment [5] and in experiment [6].

Take `CN1C(=O)c2ccccc2C1=O`: the call in experiment [1], in experiment [2], in experiment [3], in experiment [4], in experiment [5] and in experiment [6] was inactive.

As to `C=C(C)CNCC`, the compound was called inactive in experiment [1], in experiment [2], in experiment [8], in experiment [3], in experiment [4] and in experiment [5]. Further, the result in experiment [6] was inactive.

For the compound `BrCc1cccc(Oc2ccccc2)c1`, the result in experiment [7], in experiment [2], in experiment [8], in experiment [4], in experiment [5] and in experiment [6] was inactive.

Turning to `CCCCCCCCCCCC(=O)OCC(O)CO` (stereo not given), the call in experiment [7], in experiment [2], in experiment [8], in experiment [4], in experiment [5] and in experiment [6] was inactive. Further, the AC50 in experiment [3] is 132 µM (active).

In the case of `N#Cc1ccc(CC(=O)c2cccc(C(F)(F)F)c2)cc1`, the compound was classed as inactive in experiment [1], in experiment [2], in experiment [8] and in experiment [4]. In addition, the results for the AC50 in experiment [3], in experiment [5] and in experiment [6] were 100 µM (active), 100 µM (active) and 188 µM (active), respectively.

Consider `C=C(C)C(=O)OCCOCCOCCOCCOC(=O)C(=C)C`, for which the outcome in experiment [1], in experiment [2], in experiment [4] and in experiment [5] was inactive.

Turning to `O=P(O)(O)O`, the compound was called inactive in experiment [1], in experiment [2], in experiment [4], in experiment [5] and in experiment [6].

Regarding `C=CCN(CC=C)CC=C`, the compound was classed as inactive in experiment [1], in experiment [2], in experiment [4], in experiment [5] and in experiment [6].

In the case of `CC=CC=CCOC(=O)C(C)C`, the call in experiment [7], in experiment [1], in experiment [8], in experiment [3], in experiment [4] and in experiment [5] was inactive. Besides, the compound was classed as inactive in experiment [6].

As to `C=Cc1ccc(C)cc1`, the outcome in experiment [7], in experiment [8], in experiment [4] and in experiment [5] was inactive.

In the case of `Nc1ccn([C@H]2CS[C@@H](CO)O2)c(=O)n1`, the compound was called inactive in experiment [1], in experiment [2], in experiment [4], in experiment [5] and in experiment [6].

Consider `C[N+](C)(C)CCCCCC[N+](C)(C)C`, for which the compound was called inactive in experiment [1], in experiment [2], in experiment [3], in experiment [4], in experiment [5] and in experiment [6].

`CCOc1ccccc1O`: the result in experiment [1], in experiment [2], in experiment [8], in experiment [3], in experiment [4] and in experiment [5] was inactive. In addition, the outcome in experiment [6] was inactive.
